# Laboratory results: PubChem BioAssay (Tox21)
# Values joined by “and” are separate entries in the source; they are usually repeats but may differ in a detail not shown here. Equal values may be shown once. Results filed as inconclusive are left out. A call without a number means that no potency is given here. Active and inactive are the calls of the source. Unless noted, calls come from the whole dose curve.
# Target: Nuclear receptor ROR-gamma (Homo sapiens) (UniProt P51449)
# Assay: qHTS assay to identify small molecule antagonists of the retinoid-related orphan receptor gamma (ROR-gamma) signaling pathway (AID 1159521; active = well fitted inhibition curve with a large enough effect in the repeat runs; note: nearly all actives have a fitted effect of over 50% in size; note: potency is the fitted concentration of half-maximal effect)
# Settings: Tet-on RORgamma CHO cells, RORE-luciferase, 16 h; series mostly up to 92.4 µM
# How it was run: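 CHO cells expressing RORγ under a TET-on promoter, luciferase under RORE control. Dox 1 uM final, 16 h; compounds added 2 h prior. Luminescence decrease measured.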
row,Structure (SMILES),Potency
1,COc1cc2c(c(OC)c1OC)-c1ccc(OC)c(=O)cc1[C@@H](NC(C)=O)CC2,538 nM (active) and 686 nM (active) and 37.6 nM (active)
2,CC(=O)/C=C/C1=C(C)CCCC1(C)C,inactive
3,CC(C)=CCC/C(C)=C/CO,inactive

# System: not listed separately
# Assay: qHTS assay to identify small molecule agonists of the AP-1 signaling pathway - cell viability counter screen (AID 1159525); note: nearly all actives have a fitted effect of over 55% in size
# Settings: ME-180 AP-1-bla cells viability, ATP luminescence, 5 h; series mostly up to 76.8 µM
# How it was run: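 Each titration point was normalised to DMSO and tetra n-octyl ammonium bromide controls. The read was Cell Titer Glo luminescence after 30 min at RT, following 5 h compound exposure of ME-180 AP-1-bla cells at 37 °C.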
row,Structure (SMILES),outcome
1,CC1=C(/C=C/C(C)=C/C=C/C(C)=C/C(=O)O)C(C)(C)CCC1,inactive
2,CC(=O)/C=C/C1=C(C)CCCC1(C)C,inactive
3,CC(=O)OC/C=C(C)/C=C/C=C(C)/C=C/C1=C(C)CCCC1(C)C,inactive
4,Nc1ccc(N=Nc2ccccc2)c(N)n1,inactive
5,C/C=C/c1ccc(O)c(OC)c1,inactive
6,CC(C)(C)CC(C)(C)c1ccc(O)c(-n2nc3ccccc3n2)c1,inactive
7,CC(C)=CCC/C(C)=C/CO,inactive
8,O=C1OC(c2ccc(O)cc2)(c2ccc(O)cc2)c2ccccc21,inactive

# System: not listed separately
# Assay: qHTS assay to identify small molecule agonists of the AP-1 signaling pathway (AID 1159526); note: potency is the fitted concentration of half-maximal effect
# Settings: ME-180 (cervical carcinoma) AP-1-bla reporter, beta-lactamase FRET ratio, 5 h; series mostly up to 76.8 µM
row,Structure (SMILES),Potency
1,NCCNc1cccc2ccccc12,inactive
2,CC(C)CC(C)CC(O)CC(C)C (stereo not given),inactive
3,CC1=C(/C=C/C(C)=C/C=C/C(C)=C/C(=O)O)C(C)(C)CCC1,inactive
4,NC(N)=NC(N)=NCCc1ccccc1,inactive
5,COc1cc2c(c(OC)c1OC)-c1ccc(OC)c(=O)cc1[C@@H](NC(C)=O)CC2,172 nM (active)
6,CCOC(=O)C(C)(C)Oc1ccc(Cl)cc1,inactive
7,Cc1cccc(C)c1O,inactive
8,NC(=O)N1c2ccccc2C=Cc2ccccc21,inactive
9,C=CCOC(=O)CC(C)C,inactive
10,CCN(CC)CCOC(=O)c1ccc(N)cc1,inactive
11,CC(=O)/C=C/C1=C(C)CCCC1(C)C,inactive
12,CC(=O)Oc1ccccc1C(=O)O,inactive
13,CC(=O)OC/C=C(C)/C=C/C=C(C)/C=C/C1=C(C)CCCC1(C)C,inactive
14,Nc1ccc(N=Nc2ccccc2)c(N)n1,inactive
15,O=C1CCCCCN1,inactive
16,CN(C)Cc1cc(CN(C)C)c(O)c(CN(C)C)c1,inactive
17,C/C=C/c1ccc(O)c(OC)c1,inactive
18,CC(C)(C)CC(C)(C)c1ccc(O)c(-n2nc3ccccc3n2)c1,inactive
19,N[C@@H](Cc1c[nH]c2ccc(O)cc12)C(=O)O,inactive
20,C1CNCCN1,inactive
21,CC(C)=CCC/C(C)=C/CO,inactive
22,COc1ccccc1O,inactive
23,OC[C@@H](O)[C@@H](O)[C@H](O)[C@H](O)CO,inactive
24,C#C[C@]1(O)CC[C@H]2[C@@H]3CCc4cc(O)ccc4[C@H]3CC[C@@]21C,inactive
25,NC(=O)c1ccc([N+](=O)[O-])cc1Cl,inactive
26,C[C@]12CC[C@@H]3c4ccc(O)cc4CC[C@H]3[C@@H]1CCC2=O,inactive
27,COc1ccccc1NC(=O)CC(C)=O,inactive
28,C#C[C@]1(O)CC[C@H]2[C@@H]3CCC4=CC(=O)CC[C@@H]4[C@H]3CC[C@@]21CC,inactive
29,C[C@]12CC[C@@H]3c4ccc(O)cc4C[C@@H](CCCCCCCCCS(=O)CCCC(F)(F)C(F)(F)F)[C@H]3[C@@H]1CC[C@@H]2O (stereo not given in full),inactive
